# Assay results taken from PubChem BioAssay (EPA / NIEHS).
# Calls of active or inactive are those of the source. How the source made its calls: active means hit-call score of the fitted dose curve at least 0.9, where 1 is the maximum; inactive means score below 0.9.
# Read-out: UDP glucuronosyltransferase (UGT1A6), UGT1A6 (gene 54578)
# Test: LTEA_HepaRG_UGT1A6: Life Technologies and Expression Analysis (LTEA) Assay for UDP glucuronosyltransferase (UGT1A6) using HepaRG (AID 2283539)
# Settings: mRNA level, 48 h; actives raise or lower the signal
# Method: LTEA_HepaRG is a cell based, multiplexed-readout assay that uses HepaRG, a human liver cell line, with measurements taken at 48 hours after chemical dosing on a 96-well plate.LTEA_HepaRG_UGT1A6 is one of 102 assay component(s) measured in the LTEA HepaRG cell culture assay. It is a marker of NR mediated metabolism.Data from the assay component LTEA_HepaRG_UGT1A6 was analyzed into 1 endpoint. This assay endpoint, LTEA_HepaRG_UGT1A6, was analyzed with bidirectional fitting relative to DMSO as the negative control and baseline of activity. Using a type of inducible reporter, measures of mRNA induction for gain or loss-of-signal activity can be used to understand regulation of transcription factor activity. To generalize the intended target to other relatable targets, this assay endpoint is annotated to the transferase intended target family, where the subfamily is glucuronosyltransferase.
# A total of 1060 chemcials from the ToxCast library were tested in eight-point concentration-response experiments. Cell culture and cytotoxicity assays were conducted at Thermo Fisher Scientific's Custom Services facility (Madison, WI). A single lot of human HepaRG cells (Thermo Fisher Scientific, Frederick, MD) was used for the cell culture experiments. 96-well format collagen type I coated plates of human HepaRG cells were prepared using established methods. Briefly, cryopreserved HepaRG cells were thawed, plated at a density of approximately 100,000 cells/well in HepaRG Thaw, Plate, and General Purpose media (HPRG770, Thermo Fisher Scientific), and incubated for 48 hours. 0.5% DMSO was selected as vehicle control to balance the requisite need of DMSO in HepaRG cultures to maintain differentiation (for example, baseline metabolism, proportions of hepatocytes vs. cholangiocytes), while enabling further hepatic receptor pathway activation (for example, PXR and CAR) in response to chemical exposure. 48 hours after plating, the culture medium was replaced with HepaRG Serum-Free Incudtion Media. Cells were exposed to each test chemical in duplicate and maintained in CO2 incubators for another 48 hours. Chemical plates were thawed to room temperature and 200x concentrations of treatment groups were prepared. 8-point conentration-reponse curves were made with the highest exposure at 100 uM, followed by half-log dilutions, all in 0.5% DMSO. Each test plate contained variouse controls, induction positive controls (1mM phenobarbital), cytotoxicity positive controls ([…] aflatoxin B1), vehicle controls (0.5% DMSO), and total lysis controls (0.5% DMSO). Cell morphology images were taken using an Essen IncuCyte FLR automated microscope, with six 96-well plates imaged in about 24 minutes. Images were captured and exported and JPEG files. Spent culture media was transfered to black-well plates for the LDH assay, and remaining media was sorted at -80 C for later use. Cells were treated with RLT buffer and frozen until shipped for gene expression analysis. Total RNA was isolated from the cell suspension in 75 uL of Buffer RLT (Qiagen, Germantown, MD 20874) by Quintiles/Expression Analysis (Durham, NC) using a custom isolation procedure. Total RNA from each plate well was transferred to a preamplification plate. Fluidigm's 96.96 Dynamic ArrayTM (Fluidigm, Amsterdam, the Netherlands) technology was used for gene expression analyses by quantitative reverse transcription polymerase chain reaction (qRT-PCR, performed by Quintiles/Expression Analysis, Durham, NC)89. Standard TaqManTM Assays (Applied Biosystems/ThermoFisher Scientific, Foster City, CA) were used to assess the expression of 93 genes selected based on their selectivity and sensitivity to important hepatic receptors known to be modulated by environmental chemicals; importance in human hepatocyte functionality; and hepatotoxicity. […]
Compound,outcome,AC50
CCCCC(CC)COC(=O)c1ccc(C(=O)OCC(CC)CCCC)c(C(=O)OCC(CC)CCCC)c1 (stereo not given),inactive,–
Clc1ccc(C(c2ccc(Cl)cc2)C(Cl)(Cl)Cl)cc1,inactive,–
CN(C)C(=O)Nc1ccc(Cl)cc1,inactive,–
CCCSC(=O)N(CCC)CCC,inactive,–
CC(C)COC(=O)c1ccccc1C(=O)OCC(C)C,inactive,–
CCNS(=O)(=O)C(F)(F)C(F)(F)C(F)(F)C(F)(F)C(F)(F)C(F)(F)C(F)(F)C(F)(F)F,inactive,–
Cc1ccc(N)c(N)c1,inactive,–
CC(C)(C)C(O)(CCc1ccc(Cl)cc1)Cn1cncn1 (stereo not given),inactive,–
O=C1CCCO1,–,50 µM (active)
[O-][Cl+]O,inactive,–
CN(C)[C@@H]1C(=O)C(C(N)=O)=C(O)[C@@]2(O)C(=O)C3=C(O)c4c(O)cccc4[C@@](C)(O)[C@H]3C[C@@H]12,inactive,–
CN(C)c1ccccc1,inactive,–
OCCCBr,inactive,–
Oc1ccc2ccc3cccc4ccc1c2c34,inactive,–
Nc1ccc(N=Nc2ccccc2)cc1,–,19.8 µM (active)
N#CC(Br)Br,inactive,–
CNC(=O)Oc1cccc2c1OC(C)(C)C2,inactive,–
CC(C)(C)OOC(C)(C)CCC(C)(C)OOC(C)(C)C,inactive,–
[Cl-].[Cl-].[Hg+2],inactive,–
C1=Cc2cccc3cccc1c23,inactive,–

Compound,outcome,AC50
CCCCCCCCCCCCCN1CC(C)OC(C)C1 (stereo not given),inactive,–
Cc1ccc(N=C=O)cc1N=C=O,inactive,–
Oc1ccccc1Cl,inactive,–
Nc1ccc(Cl)cc1N,–,54.9 µM (active)
ClCCOCCCl,inactive,–
CCCCOC(=O)c1ccccc1C(=O)OCc1ccccc1,inactive,–
CC(C)(O)c1cnn2c(-c3ccc(F)c(-c4c(F)cccc4C#N)c3)cnc2n1,inactive,–
c1ccc(C2CO2)cc1 (stereo not given),inactive,–
O=Cc1ccco1,inactive,–
O=[N+]([O-])c1ccc(Oc2ccc(Cl)cc2Cl)cc1,inactive,–
CCOc1cccc(C2(N3CCN(c4ccccc4)CC3)CCC(C)CC2)c1 (stereo not given),inactive,–
CCOC(=O)[C@]1(c2ccccc2)Oc2ccccc2[C@@H]1N,–,80 µM (active)
Nc1ccc(Cc2ccc(N)cc2)cc1,inactive,–
Brc1ccc(Oc2ccccc2)cc1,inactive,–
OCCOCCO,inactive,–
Clc1ccc(Cl)c(Cl)c1,–,9.92 µM (active)
c1ccc(N=Nc2ccccc2)cc1,inactive,–
CCCCCCCCn1sccc1=O,–,81.3 µM (active)
ClC1=C(Cl)[C@]2(Cl)[C@H]3[C@H]([C@@H]4C=C[C@H]3C4)[C@@]1(Cl)C2(Cl)Cl,inactive,–
CCC(C)c1ccc(O)cc1 (stereo not given),inactive,–
